# Test results reported in ChEMBL document CHEMBL1961873, “Compounds: GSK PKIS; Assays: Nanosyn kinase panel” (2012).
# Biological target: T1, Homeodomain-interacting protein kinase 4 (Homo sapiens) (UniProt Q8NE63)
# T1 sequence (whole entry): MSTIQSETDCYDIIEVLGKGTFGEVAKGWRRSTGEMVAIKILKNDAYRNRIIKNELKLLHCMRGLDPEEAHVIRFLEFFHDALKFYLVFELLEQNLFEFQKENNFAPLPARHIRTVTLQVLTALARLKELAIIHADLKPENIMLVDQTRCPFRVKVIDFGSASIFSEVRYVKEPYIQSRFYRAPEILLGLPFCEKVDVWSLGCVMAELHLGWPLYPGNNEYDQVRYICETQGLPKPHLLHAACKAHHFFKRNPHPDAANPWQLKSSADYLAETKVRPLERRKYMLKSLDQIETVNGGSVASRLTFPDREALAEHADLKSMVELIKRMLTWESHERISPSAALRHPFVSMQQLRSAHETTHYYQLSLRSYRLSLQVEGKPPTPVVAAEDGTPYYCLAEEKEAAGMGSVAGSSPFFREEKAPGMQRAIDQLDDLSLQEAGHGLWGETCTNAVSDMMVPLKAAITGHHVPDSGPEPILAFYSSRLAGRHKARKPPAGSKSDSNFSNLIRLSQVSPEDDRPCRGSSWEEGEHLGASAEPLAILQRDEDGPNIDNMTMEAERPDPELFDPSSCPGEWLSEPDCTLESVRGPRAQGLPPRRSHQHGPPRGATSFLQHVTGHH
# Details: at 0.1 µM
row,Structure (SMILES),inhibition
1,NC(=O)c1cc(-c2ccc(F)cc2)cc(-c2ccncc2)c1N,-0.23%
2,O=C(NCC1CC1)c1ccc(-c2cccc(C(=O)NC3CC3)c2)cc1,2.02%
3,COc1ccc2ncn(-c3cc(O[C@H](C)c4ccccc4Cl)c(C(N)=O)s3)c2c1,0.62%
4,O=C1Nc2ccc(I)cc2C1=Cc1cc(Br)c(O)c(Br)c1,-0.29%
5,Fc1ccc(-c2ncn(CCCN3CCOCC3)c2-c2ccncc2)cc1,-2.02%
6,COc1ccc2cc(-c3c(-c4ccncc4)nc(-c4ccc([S+](C)[O-])cc4C)n3C)ccc2c1 (stereo not given),2.25%
7,COC(=O)Nc1nc2ccc(Sc3ccc(NC(=O)Nc4cc(C(F)(F)F)ccc4F)cc3)cc2[nH]1,3.14%
8,CN(C)CCCNc1nccc(-c2c(-c3ccc(F)cc3)nn3cc(C(F)(F)F)ccc23)n1,4.04%
9,CCS(=O)(=O)c1ccc(OC)c(Nc2ncc(-c3ccccc3Cl)o2)c1,8.83%
10,Fc1ccc(-c2c(-c3ccncc3)nc3n2CCS3)cc1,-1.11%
11,CCN(CC)Cc1ccc(Nc2nccc(-c3cnn4ncccc34)n2)cc1,18.1%
12,COc1cc2ncn(-c3cc(OCCc4ccccc4)c(C(N)=O)s3)c2cc1OC,2.74%
13,Cc1ccc(NC(=O)c2ccoc2)cc1-c1ccc(C(=O)NCC2CC2)cc1,0.84%
14,NS(=O)(=O)c1ccc(N/N=C2\C(=O)Nc3ccc(C(=O)NCCCn4ccnc4)cc32)cc1,3.92%
15,NCc1ccc(-n2c(-c3nonc3N)nc3cnccc32)cc1,0.98%
16,COc1cccc(-n2cnc3c(N/N=C/c4ccncc4)ncnc32)c1,-0.66%
17,C[C@@H](Oc1cc(-n2cnc3ccc(OC4CCN(C)CC4)cc32)sc1C(N)=O)c1ccccc1Cl,3.54%

# Biological target: T1, Homeodomain-interacting protein kinase 4 (Homo sapiens)
# Details: at 1 µM
row,Structure (SMILES),inhibition
1,CS(=O)(=O)CCNCc1cc(-c2cc3c(Nc4ccc(OCc5cccc(F)c5)c(Cl)c4)ncnc3s2)cs1,1.29%
2,CCC(=O)Nc1ccc(C)c(-c2ccc(C(=O)NCC3CC3)cc2)c1,0.55%
3,COc1cc(Nc2ncc3c(C)nc(-c4cccc(C(F)(F)F)c4)n3n2)cc(OC)c1OC,9.08%
4,Fc1ccc(-c2nc3n(c2-c2ccncc2)CCS3)cc1,1.1%
5,NC(=O)c1cc(-c2ccncc2)cc(-c2ccccc2)c1N,4.34%
6,CCc1nccc2c1nc(-c1nonc1N)n2CC,9.48%
7,CN(C)c1ccc2c(c1)/C(=C/Nc1ccc(S(N)(=O)=O)cc1)C(=O)N2,6.94%
8,CS(=O)(=O)CCNCc1ccc(-c2ccc3ncnc(Nc4ccc(OCc5ccccc5)c(Br)c4)c3c2)o1,2.6%
9,Cc1nnc(-c2ccc(C)c(-c3ccc(C(=O)NCc4ccc(Cl)cc4)cc3)c2)o1,0.29%
10,Cc1ccc(C(=O)NC2CCC2)cc1-c1ccc(C(=O)NCC2CC2)cc1,1.07%
11,Clc1ccc(CNc2nccc(-c3cnn4ncccc34)n2)cc1,49%
12,c1ccc(-c2n[nH]cc2-c2ccnc(-c3ccc(OCCN4CCOCC4)cc3)c2)nc1,5.51%
13,CCS(=O)(=O)c1ccc(OC)c(Nc2ncc(-c3cccc(-c4ccccc4F)c3)o2)c1,17.3%
14,COc1cc2ncn(-c3cc(OCc4cccs4)c(C(N)=O)s3)c2cc1OC,63.3%
15,O=C1Nc2ccccc2/C1=C/Nc1ccc(-n2cncn2)cc1,3.17%
16,C/C(Nc1ccc(S(N)(=O)=O)cc1)=C1/C(=O)Nc2ccccc21,2.56%
17,CCc1cccc(CC)c1/C=C/c1cncc(C(=O)NC)c1,4.82%
18,NC(=O)c1cc(-c2ccc(F)cc2)cc(-c2ccncc2)c1N,2.98%
19,O=C(NCC1CC1)c1ccc(-c2cccc(C(=O)NC3CC3)c2)cc1,5.47%
20,COc1ccc2ncn(-c3cc(O[C@H](C)c4ccccc4Cl)c(C(N)=O)s3)c2c1,5.59%
21,O=C1Nc2ccc(I)cc2C1=Cc1cc(Br)c(O)c(Br)c1,6.76%
22,Fc1ccc(-c2ncn(CCCN3CCOCC3)c2-c2ccncc2)cc1,-2.54%
23,COc1ccc2cc(-c3c(-c4ccncc4)nc(-c4ccc([S+](C)[O-])cc4C)n3C)ccc2c1 (stereo not given),5.99%
24,COC(=O)Nc1nc2ccc(Sc3ccc(NC(=O)Nc4cc(C(F)(F)F)ccc4F)cc3)cc2[nH]1,25.5%
25,CN(C)CCCNc1nccc(-c2c(-c3ccc(F)cc3)nn3cc(C(F)(F)F)ccc23)n1,8.4%
26,CCS(=O)(=O)c1ccc(OC)c(Nc2ncc(-c3ccccc3Cl)o2)c1,47.5%
27,Fc1ccc(-c2c(-c3ccncc3)nc3n2CCS3)cc1,5.51%
28,CCN(CC)Cc1ccc(Nc2nccc(-c3cnn4ncccc34)n2)cc1,59%
